Assay outcomes from PubChem.
NS1 inh – blocks influenza NS1 protein function. actives 0.4% (n = 270,000). Potency, µM (top dose mostly 46.1 µM); calls by dose curve; further: actives are rising curves; nearly all actives have a fitted effect of over 50% in size
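A cell-based growth assay was used: compounds that relieve NS1-induced slow growth of budding yeast raise OD600. Assay medium was yeast nitrogen base with ammonium sulphate and -URA supplement, pH 6.0, with 2% galactose.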
CHX counter – affects cycloheximide protein synthesis inhibition readout, counter-screen | cell reporter, cycloheximide protein synthesis inhibition counterscreen | max response, % | actives 12% (n = 300,000); in the data active means max response mostly above about 13%, no sharp cut-off; inactive means mostly below about 14%; further: read at 38.3 µM for the half of the compounds with a filed dose
AmpC detergent – inhibitors of E. coli AmpC beta-lactamase with detergent; actives 0.041% (n = 370,000); P00811; AmpC hydrolysis of nitrocefin, absorbance 480 nm, 0.01% Triton; Potency, µM (highest dose often 114 µM), most hits filed as inhibitors; AID 485294; further: nearly all actives have a fitted effect of over 25% in size
Target sequence (P00811 whole entry, looked up): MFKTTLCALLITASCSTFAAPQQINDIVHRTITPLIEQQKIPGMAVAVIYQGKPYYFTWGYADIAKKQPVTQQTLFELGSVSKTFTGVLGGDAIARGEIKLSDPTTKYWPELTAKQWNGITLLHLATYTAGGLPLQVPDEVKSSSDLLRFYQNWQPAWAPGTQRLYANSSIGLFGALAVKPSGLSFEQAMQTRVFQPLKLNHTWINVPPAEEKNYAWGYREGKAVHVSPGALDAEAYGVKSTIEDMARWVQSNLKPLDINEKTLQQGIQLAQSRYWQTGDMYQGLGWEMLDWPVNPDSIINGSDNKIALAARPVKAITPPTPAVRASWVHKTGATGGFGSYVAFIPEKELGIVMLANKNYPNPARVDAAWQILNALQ
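AmpC (5.3 nM in the dispensed reagent) in 20 mM phosphate pH 7.0 with 0.01% (detergent screen) or 0.0001% Triton X-100 was preincubated with compounds for 15 min at room temperature. Nitrocefin was then added from an 800 uM solution, and hydrolysis was followed at 480 nm.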
Shiga inhibitor – blocks Shiga toxin action in Vero cells. Vero cells, Shiga toxin protein synthesis inhibition reporter. inhibition, % at 38.7 µM. actives 9.2% (n = 290,000); in the data active means inhibition mostly above about 28%, no sharp cut-off; inactive means mostly below about 43%
AmpC no deterg – blocks E. coli AmpC beta-lactamase in detergent-free assay; P00811; AmpC nitrocefin hydrolysis, absorbance 480 nm, 0.0001% Triton; Potency, µM (top dose mostly 57.1 µM), usual class: inhibitors; actives 0.52% (n = 330,000); AID 485341; further: nearly all actives have a fitted effect of over 20% in size
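20 mM phosphate pH 7.0 + 0.01% (detergent screen) or 0.0001% Triton X-100; 5.3 nM AmpC reagent; cpd preinc 15 min RT; nitrocefin (800 uM stock) to start; A480 q20 s × 4 min; Activity was normalised to no-enzyme and no-compound control wells.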
Hits are given with their value. Shown is part of a subset that was picked to be rich in hits. Unless noted, the call rests on the fitted dose curve; in most records, active means well fitted curve in the direction sought with a large enough effect; inconclusive means small, poorly fitted or top-dose-only effect, or another doubt; inactive means no such curve, though single readings can be large; an effect the other way counts as inactive or inconclusive.

Results for CC(C)c1nn2c(=O)cc(COC(=O)c3ccccc3NC(=O)C3CCCCC3)nc2s1 ?
AmpC detergent: inactive

What do the screens show for `COc1cccc(N2CCN(c3ncccn3)CC2)c1`?
NS1 inh: inactive; CHX counter: 60; AmpC detergent: inactive; Shiga inhibitor: 45; AmpC no deterg: inactive

What do the screens show for `Cn1c(NCc2cc(Br)ccc2O)nc2ccccc21`?
NS1 inh: inactive; CHX counter: 26.9; AmpC detergent: inconclusive; Shiga inhibitor: 65.9; AmpC no deterg: inactive

How did CC(C)Oc1ccc(CNC(=O)c2cnc3sc(N4CCCCC4)nn3c2=O)cc1 do in these assays?
AmpC detergent: inactive

How did CCCn1cnc2cc(NC(=O)c3ccco3)ccc21 do in these assays?
NS1 inh: inactive; CHX counter: 63; AmpC detergent: inactive; Shiga inhibitor: 80; AmpC no deterg: inactive

How did Fc1cccc(Cl)c1-c1nnc2ccc3ccccc3n12 do in these assays?
CHX counter: 37; AmpC detergent: inactive; Shiga inhibitor: 35; AmpC no deterg: inactive

Results for O=C(COc1ccccc1Br)Nc1ccccc1C(F)(F)F ?
NS1 inh: inactive; CHX counter: 23.1; AmpC detergent: inactive; Shiga inhibitor: 60.8; AmpC no deterg: inactive

How did CCOC(=O)C1=C(COC(=O)C2CC(=O)N(c3ccccc3F)C2)NC(=O)NC1C (stereo not given) do in these assays?
AmpC detergent: inactive; AmpC no deterg: inactive

How did CCc1nnc(NC(=O)C2CSC3(C)CCC(=O)N23)s1 (stereo not given) do in these assays?
AmpC detergent: inactive; AmpC no deterg: inactive

How did CC1CCN(S(=O)(=O)c2ccc3c(c2)oc(=O)n3CC(=O)N2CCc3ccccc3C2)CC1 do in these assays?
NS1 inh: inactive; CHX counter: inactive; AmpC detergent: inactive; Shiga inhibitor: inactive; AmpC no deterg: inactive

Results for c1ccc(-c2cccc(-c3ccccn3)n2)nc1 ?
NS1 inh: inactive; CHX counter: 31; AmpC detergent: inactive; Shiga inhibitor: 91; AmpC no deterg: inactive

How did Cc1oc(-c2ccc(C(=O)NCc3ccc(F)cc3)cc2)nc1CS(=O)c1ccccc1 (stereo not given) do in these assays?
AmpC detergent: inactive

How did O=C(/C=C/c1ccco1)Nc1nc(-c2ccc(F)c(F)c2)cs1 do in these assays?
NS1 inh: inactive; CHX counter: 18; AmpC detergent: inactive; Shiga inhibitor: inactive; AmpC no deterg: inactive

Results for COc1cc(/C=N\NC(=O)c2cccc(Cl)c2)ccc1Oc1ccc([N+](=O)[O-])cn1 ?
NS1 inh: inactive; CHX counter: 17; AmpC detergent: inactive; Shiga inhibitor: 54; AmpC no deterg: inactive

Results for CSC1=NCCN1C(=O)Cc1ccc(-c2ccccc2)cc1 ?
CHX counter: inactive; AmpC detergent: inactive; Shiga inhibitor: 41.8; AmpC no deterg: inactive

How did CC(C)CC(O)(c1ccccc1)C(CN1CCOCC1)c1ccccc1 (stereo not given) do in these assays?
NS1 inh: inactive; CHX counter: 19.6; AmpC detergent: inactive; Shiga inhibitor: inactive; AmpC no deterg: inactive

What do the screens show for `COC(=O)CNC(=O)CSc1ccccn1`?
NS1 inh: inactive; CHX counter: inactive; AmpC detergent: inactive; Shiga inhibitor: inactive; AmpC no deterg: inactive

How did O=C(COC(=O)c1ccccn1)Nc1cccnc1Cl do in these assays?
AmpC detergent: inactive; AmpC no deterg: inactive

Results for O=C(NCC1CCCN(C(=O)c2cscn2)C1)c1ccc(-c2ccccc2)cc1 (stereo not given) ?
NS1 inh: inactive; CHX counter: inactive; AmpC detergent: inactive; Shiga inhibitor: inactive; AmpC no deterg: inactive

Results for COc1ccc(-c2nnc(Nc3ccc(OCC(N)=O)cc3)c3ccccc23)cc1 ?
AmpC detergent: inactive

How did CCOC(=O)C(=O)N(Nc1ccc(C)cc1)c1ccc(C)cc1 do in these assays?
NS1 inh: inactive; CHX counter: 16; AmpC detergent: inactive; Shiga inhibitor: 72; AmpC no deterg: inactive

What do the screens show for `COc1cc(NC(=O)Cn2ccsc2=N)cc(OC)c1`?
NS1 inh: inactive; CHX counter: inactive; AmpC detergent: inactive; Shiga inhibitor: inactive; AmpC no deterg: inactive

Results for O=C(O)c1cccc(Cn2c(Cl)c(/C=N/NC(=O)c3ccccc3O)sc2=O)c1 ?
NS1 inh: inactive; CHX counter: 17.2; AmpC detergent: inactive; Shiga inhibitor: inactive; AmpC no deterg: inactive

Results for COC(=O)c1cccc(C(=O)Nc2ccc(C)cc2)n1 ?
NS1 inh: inactive; CHX counter: 45; AmpC detergent: inactive; Shiga inhibitor: 80; AmpC no deterg: inactive

How did C=CCN(c1ccccc1)S(=O)(=O)c1cccc(C(=O)Nc2ccc(N3CCOCC3)cc2)c1 do in these assays?
AmpC detergent: inactive; AmpC no deterg: inactive

Results for COc1ccc(/C=C2\CCCC(C(=O)C(F)(F)F)=C2O)cc1 ?
NS1 inh: inactive; CHX counter: inactive; AmpC detergent: inactive; Shiga inhibitor: inactive; AmpC no deterg: inactive

How did CCOc1ccc(CCNC(=O)CCCn2nc(C)c3c(C)n(-c4ccccc4)nc3c2=O)cc1 do in these assays?
NS1 inh: inactive; CHX counter: inactive; AmpC detergent: inactive; Shiga inhibitor: inactive; AmpC no deterg: inactive

How did COCCN(C(=O)Nc1ccc(OC)cc1)c1nc2ccccc2s1 do in these assays?
NS1 inh: inactive; CHX counter: 18; AmpC detergent: inactive; Shiga inhibitor: 42; AmpC no deterg: inactive

Results for Cc1cc(C)c(C(=O)CSc2nnc(N)s2)c(C)c1 ?
NS1 inh: inactive; CHX counter: inactive; AmpC detergent: inactive; Shiga inhibitor: inactive; AmpC no deterg: inactive

Results for C/C(=N\NC(=S)Nc1cc(S(=O)(=O)N2CCOCC2)ccc1Cl)c1ccc(N2CCOCC2)cc1 ?
NS1 inh: inactive; CHX counter: inactive; AmpC detergent: inactive; Shiga inhibitor: inactive; AmpC no deterg: inactive

What do the screens show for `O=C(COC(=O)c1ccccc1)NC1CCCC1`?
NS1 inh: inactive; CHX counter: 84; AmpC detergent: inactive; Shiga inhibitor: 109; AmpC no deterg: inactive

What do the screens show for `O=C(COC(=O)C1CC1)NCc1ccccc1Cl`?
NS1 inh: inactive; CHX counter: 15.5; AmpC detergent: inactive; Shiga inhibitor: inactive; AmpC no deterg: inactive

How did c1ccc(-n2ncc3c(NCCN4CCOCC4)ncnc32)cc1 do in these assays?
NS1 inh: inactive; CHX counter: 22; AmpC detergent: inconclusive; Shiga inhibitor: 72; AmpC no deterg: inactive

What do the screens show for `Clc1ccc(Nc2nc(C3CC3)cs2)cc1`?
NS1 inh: inactive; CHX counter: 56; AmpC detergent: inactive; Shiga inhibitor: 102; AmpC no deterg: inconclusive

What do the screens show for `O=S1(=O)C=C(Oc2ccc3ccccc3c2)c2ccccc21`?
NS1 inh: inactive; CHX counter: inactive; AmpC detergent: inactive; Shiga inhibitor: inactive; AmpC no deterg: inactive

How did CC(O)CN=c1cc(-c2ccccc2)oc2ccc(Cl)cc12 (stereo not given) do in these assays?
NS1 inh: inactive; CHX counter: 54.9; AmpC detergent: inconclusive; Shiga inhibitor: 76.9; AmpC no deterg: inactive
